Source: PubChem BioAssay AID485281 (National Center for Advancing Translational Sciences (NCATS), 2010)
Among all 350,000 compounds or so, about 260 (0.074%) were called active. About 8% were inconclusive and are not listed. The list comes from a sample in which actives are over-represented; it also holds similar structures and randomly drawn compounds. Values without a mark were called inactive. Calls come from the whole dose curve; as a rule, active = well fitted inhibition curve with a large enough effect; inconclusive = small, poorly fitted or top-dose-only effect; inactive = no such curve, though single readings can be large or run the other way.

biological target: Ferritin light chain (Equus caballus) (UniProt P02791); test: qHTS Assay for Identification of Novel General Anesthetics; conditions: apoferritin/1-aminoanthracene competitive binding, fluorescence; series mostly up to 77.5 µM; activity change, negative = displacement: at the top concentration; note: nearly all actives have a fitted effect of over 20% in size
Source text: Source: NIH Chemical Genomics Center [NCGC]
Assay Submitter: Roderic Eckenhoff, University of Pennsylvania
Screening Center PI: Christopher P. Austin, NIH
Probe Development: NIH Chemical Genomics Center [NCGC]
Anesthetic development has remained a largely empirical process. There are growing concerns about the cognitive effects of known general anesthetics and acceleration of the onset of neurodegenerative disease. The compounds' toxicity and multiple specific binding targets in the mammalian brain [4] has made them less attractive as drug leads. In this assay, a GABAergic mimetic model system, apoferritin and a profluorescent 1-aminoanthracene ligand (1-AMA), was used to construct a competitive binding assay for identification of novel general anesthetics. The assay was validated for 1-AMA using other known anesthetics, such as isoflurane (CID:3763) and propofol (CID: 4943), [6].
[1] S.L. Bianchi, T. Tran, C. Liu, S. Lin, Y. Li, J.M. Keller, R.G. Eckenhoff, and M.F. Eckenhoff, Brain and behavior changes in 12-month-old Tg2576 and nontransgenic mice exposed to anesthetics. Neurobiol Aging 29 (2008) 1002-10.
[2] Z. Xie, Y. Dong, U. Maeda, R.D. Moir, W. Xia, D.J. Culley, G. Crosby, and R.E. Tanzi, The inhalation anesthetic isoflurane induces a vicious cycle of apoptosis and amyloid beta-protein accumulation. J Neurosci 27 (2007) 1247-54.
[3] P. Honegger, and J.M. Matthieu, Selective toxicity of the general anesthetic propofol for GABAergic neurons in rat brain cell cultures.
[4] M.F. Eckenhoff, K. Chan, and R.G. Eckenhoff, Multiple specific binding targets for inhaled anesthetics in the mammalian brain. J Pharmacol Exp Ther 300 (2002) 172-9.
[5] C.A. Butts, J. Xi, G. Brannigan, A.A. Saad, S.P. Venkatachalan, R.A. Pearce, M.L. Klein, R.G. Eckenhoff, and I.J. Dmochowski, Identification of a fluorescent general anesthetic, 1-aminoanthracene. Proc Natl Acad Sci U S A 106 (2009) 6501-6.
[6] W.A. Lea, J. Xi, A. Jadhav, L. Lu, C.P. Austin, A. Simeonov, and R.G. Eckenhoff, A high-throughput approach for identification of novel general anesthetics. PLoS One 4 (2009) e7150.
Three uL of reagents (free 1-AMA (50% saturated solution of 1-aminoanthracene
in PBS) in columns 3, 4 as negative control and 1-AMA/apoferritin mixture (10 uM horse-spleen apoferritin in 50% saturated 1-aminoanthracene in PBS) in columns 1, 2, 5-48) was dispensed into 1536-well Greiner black assay plates. Compounds (23 nL) were transferred via Kalypsys pintool equipped with 1,536-pin array (10 nL slotted pins, V&P Scientific, San Diego, CA). Titration of the positive control, propofol, were delivered via pin transfer from separate control plates to the 2nd column of each assay plate. The starting concentration of the control, dissolved in DMSO, was at 160 mM, followed by two-fold dilution points in duplicate, for a total of 16 concentrations. The plates were incubated for 10 min at room temperature, and then read on an EnVision HTS multilabel reader (Perkin-Elmer, Waltham, MA) (end point read, 3 min/plate) using Fura2 BFP excitation filter (380 nm, bandwidth 10 nm) and fluorescein emission filter (535 nm, bandwidth 25 nm) set. A LANCE/DELFIA dichroic mirror with a cutoff wavelength at 400 nm was used to maximize signal accuracy and strength. Vehicle-only plates, with DMSO being pin-transferred to the entire column 5-48 compound area, were inserted uniformly at the beginning and the end of each library in order to monitor for and record any shifts in the background. Activity was computed as the normalized fluorescence response relative to free 1-AMA and 1-AMA/apoferritin complex values. Concentration-effect relationships were derived by using curve fitting algorithms developed in-house (http://ncgc.nih.gov/pub/openhts/). A four parameter Hill equation was fitted to the concentration-response data by minimizing the residual error between the modeled and observed responses.
% is set by controls: 0 for no effect and ±100 for the full control effect; potency is the fitted concentration of half-maximal effect.

Chain of Ferritin light chain (Equus caballus) (P02791 2-175 limits assumed): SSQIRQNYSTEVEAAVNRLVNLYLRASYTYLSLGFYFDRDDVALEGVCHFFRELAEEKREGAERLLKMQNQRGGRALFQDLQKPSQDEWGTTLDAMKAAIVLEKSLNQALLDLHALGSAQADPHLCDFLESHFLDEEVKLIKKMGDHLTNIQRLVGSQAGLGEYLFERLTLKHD

SMILES	activity change, negative = displacement [%]	Potency
CCCn1c2ccccc2c2cnn(CC(=O)N(CC)c3cc(C)ccc3C)c(=O)c21	-5.87	
COc1ccc(N2CCN(S(=O)(=O)c3ccc(-c4coc(C)n4)cc3)CC2)cc1	-0.187	
Nc1ccc(C(=O)OCC(=O)NC2CCS(=O)(=O)C2)cc1[N+](=O)[O-] (centres undefined)	-8.39	
COc1ccc(NC(=O)CSc2nccn2Cc2ccc3c(c2)OCO3)cc1	-10.6	
Cc1c(-c2nsc(NC(=O)c3cccc(Cl)c3)n2)nnn1-c1ccccc1C(F)(F)F	-23.3	
COc1cccc(Cn2c(SCc3ccc(C(=O)N4CCC(C)CC4)cc3)nc3ccncc32)c1	72.3	
Cc1cccc(N2CCN(c3ccc(C(=O)O)cc3NC(=O)c3ccccc3F)CC2C)c1 (centres undefined)	-15.5	
CC(C)c1ccc(NC(=O)Cn2c3ncccc3c(=O)n2-c2ccccc2)cc1	2.35	
O=C(O)c1ccccc1-c1ccccc1C(=O)NCCc1ccccc1	-2.83	
COc1cc(OC)c(NC(=O)N2CC3CCCN3c3ccccc32)cc1Cl (centres undefined)	-13.5	
Nc1ccc(C(=O)OCC(=O)NC2CCCc3ccccc32)cc1[N+](=O)[O-] (centres undefined)		20 µM (active)
CCCCc1nn2c(=O)cc(COC(=O)c3ccc(NC(=O)c4ccccc4C)cc3)nc2s1	-0.216	
COc1cc2nc(SCc3ccc(F)cc3)n3nc(CCn4c(C)nc5ccccc54)nc3c2cc1OC	26.5	
COc1ccc(Nc2cc(C(=O)NCCCN(C)c3ccccc3)c3ccccc3n2)c(OC)c1	50	
CN(C(=O)CSc1nc2ccccc2n1Cc1ccccc1C#N)c1ccccc1	78.3	
O=C1CCCc2cc(S(=O)(=O)N3CCCC(C(=O)NCc4ccccc4)C3)ccc2N1 (centres undefined)	-3.62	
COc1cc(OC)c(C(=O)N2CCCC2)cc1OC	-10.8	
COc1ccc2[nH]c3c(c2c1)CCN(C(=O)CCC1CCCC1)C3c1ccc(F)cc1 (centres undefined)	9.86	
CC1=C(C(=O)OCC2CCCCC2)C(c2c(F)cccc2Cl)CC(=O)N1 (centres undefined)	-17.3	
CCN(CCCNC(=O)c1ccc(Sc2ccc(C)cc2)c(NC(C)=O)c1)c1cccc(C)c1	8.6	
COc1ccc(-c2cccc(NS(=O)(=O)c3cc(C)c(OC)c(C)c3C)c2)nn1	-14.2	
O=C(NCC12CC3CC(CC(C3)C1)C2)c1cc2nc(-c3ccccc3)cc(C(F)(F)F)n2n1	-6.46	
COc1ccc2c(c1)CCc1c(C(=O)Nc3cc(C)ccc3O)noc1-2	-8.63	
CN(C)CCCn1c(-c2ccc(Cl)cc2)csc1=Nc1ccccc1	9.73	
COc1ccccc1N1CCN(CCCNC(=O)c2cnn(-c3ccccc3Cl)c2C2CCN(C(=O)OC(C)(C)C)CC2)CC1	-12.6	

SMILES	activity change, negative = displacement [%]	Potency
Cc1cccc(NC(=O)C2CCN(S(=O)(=O)c3c(C)noc3/C=C/c3ccco3)CC2)c1	-8.73	
O=C(CCc1nc(CN2CCN(S(=O)(=O)c3ccc(Br)cc3)CC2)no1)N1CCCCC1	-9.1	
CCOC(=O)c1cnc2c(C)cc(C)cc2c1Nc1ccc(N2CCOCC2)cc1	-13.5	
CCOc1ccc(CN2CCNC(=O)C2CC(=O)NCCCC2CCCC2)cc1 (centres undefined)		31.6 µM (active)
COc1ccc(CCNC(=O)CCCCn2c(=O)c3ccccc3n(Cc3ccccc3C)c2=O)cc1OC	23.4	
COc1ccc(-c2noc(-c3ccc(N4CCN(c5ccccc5)CC4)c([N+](=O)[O-])c3)n2)cc1OC	-8.01	
C=CC(=O)c1ccc2ccccc2c1		17.8 µM (active)
CCOC(=O)Cn1c(=O)n(C2CCCCC2)c2nc(-c3cccc(OC)c3)nc(C(N)=O)c21	8.75	
Cc1cccc(C(=O)Nc2ccc(S(=O)(=O)N3CCCCC3c3cccnc3)cc2)c1 (centres undefined)	8.01	
Cc1cccc(C(=O)Nc2ccc(-c3nc4ccccc4s3)c(C)c2)c1	-9.88	
CCOC(=O)CN1C(C(=O)c2ccccc2)=C(OC(=O)C(C)(C)C)c2ccccc2S1(=O)=O	-5.44	
Cc1cc(F)ccc1NC1(c2ccccc2)C(=O)c2ccccc2C1=O	-6.15	
O=c1cc(-c2ccccc2)n2c(SCc3ccccc3)nnc2[nH]1	44	
Cc1nn(C(C)C(=O)NCCc2ccccc2)c(=O)c2c1sc1ccccc12 (centres undefined)	78.3	
COC(=O)c1cc(OCC(=O)NC2CCCc3ccccc32)cc(C(=O)OC)c1 (centres undefined)	0.832	
Cc1ccc(SCC(=O)Nc2ccc3oc(-c4ccccc4F)nc3c2)cc1	-11.2	
Cc1ccc(C(=O)N2CCCC2)c(F)c1F	-14.7	
CCc1cccc(C)c1NS(=O)(=O)c1ccc(-c2cc(C)no2)s1	3.74	
Cc1nc2nc(NCc3cccc(Br)c3)[nH]n2c(=O)c1Cc1ccccc1	-2.1	
COc1ccc(CNC(=O)CCc2c(C)nn(-c3ccc(N4CCCC4)nn3)c2C)cc1	-8.08	
CCC(=O)N1CCc2cc(S(=O)(=O)NC(C(=O)NCCc3ccc(C)cc3)C(C)C)ccc21 (centres undefined)	-8.37	
CCCCN(CC)C(=O)c1c[nH]c2ccc(S(=O)(=O)Nc3cccc(OC)c3)cc2c1=O	-15.8	
CCN(CC)c1ccc(NC(=O)CN2CCN(CC(=O)Nc3ccc(Cl)cc3)CC2)cc1	-11	
O=C(CSc1nc(-c2cccc(F)c2)[nH]c1-c1ccccc1)Nc1ccc2c(c1)OCO2	37.9	
